Read-out in test [1]: Monocyte Chemoattractant Protein-1 (MCP1), CCL2 (gene 6347)
Nature of the test: BSK_hDFCGF_MCP1: BioMAP Diversity Plus: hDFCGF Assay for Monocyte Chemoattractant Protein-1 (MCP1) Biomarker Activity (AID 2284285). The note with it: primary human foreskin fibroblasts. The gist of the method: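 MCP-1 ELISA readout was taken 24 hours after dosing primary human dermal fibroblasts in the hDFCGF system, with DMSO as baseline. Parallel sulforhodamine B staining of total protein tracked overt cytotoxicity.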

Read-out in test [2]: Vascular cell adhesion molecule 1 (VCAM1), VCAM1 (gene 7412)
Nature of the test: BSK_IMphg_VCAM1: BioMAP Diversity Plus: IMphg Assay for Vascular cell adhesion molecule 1 (VCAM1) Biomarker Activity (AID 2284286). The settings on record: primary human endothelial cells with macrophages. The gist of the method: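 ELISA read-out of VCAM-1 on venular endothelial cell/macrophage co-cultures at 24 h post-treatment, with DMSO as baseline and positive-direction fitting. Parallel sulforhodamine B total-protein staining (560 nm) served as the overt cytotoxicity measure.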

Read-out in test [3]: Intercellular Adhesion Molecule 1 (ICAM1), ICAM1 (gene 3383)
Nature of the test: BSK_hDFCGF_ICAM1: BioMAP Diversity Plus: hDFCGF Assay for Intercellular Adhesion Molecule 1 (ICAM1) Biomarker Activity (AID 2284287). The settings on record: primary human foreskin fibroblasts. The gist of the method: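 ICAM-1 ELISA readout 24 h after dosing, DMSO as baseline, in human dermal foreskin fibroblast cultures. Cytotoxicity checked in parallel wells by SRB staining (0.1% SRB, 10% TCA fixation, 560 nm).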

Read-out in test [4]: CD40, CD40 (gene 958)
Nature of the test: BSK_IMphg_CD40: BioMAP Diversity Plus: IMphg Assay for CD40 Biomarker Activity (AID 2284288). The settings on record: primary human endothelial cells with macrophages. The gist of the method:
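ELISA read-out of cell-surface CD40 at 24 h in human venular endothelial cell/macrophage co-cultures. Activity fitted in the positive direction against DMSO; parallel SRB staining (560 nm) gauges overt cytotoxicity.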

Read-out in test [5]: TIMP metallopeptidase inhibitor 2 (TIMP2), TIMP2 (gene 7077)
Nature of the test: BSK_hDFCGF_TIMP2: BioMAP Diversity Plus: hDFCGF Assay for TIMP metallopeptidase inhibitor 2 (TIMP2) Biomarker Activity (AID 2284289). The note with it: primary human foreskin fibroblasts. The method, boiled down: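 Primary human foreskin fibroblasts in the hDFCGF system, dosed for 24 h; TIMP-2 level measured by ELISA, fitted in the positive direction against DMSO; cytotoxicity checked in parallel by sulforhodamine B total protein staining.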

Read-out in test [6]: Interleukin-1 alpha (IL1a), IL1A (gene 3552)
As to the kind of experiment: BSK_IMphg_IL1a: BioMAP Diversity Plus: IMphg Assay for Interleukin-1 alpha (IL1a) Biomarker Activity (AID 2284290). The settings on record: primary human endothelial cells with macrophages. The gist of the method:
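IL-1α is quantified by ELISA at 24 h in the endothelial/macrophage IMphg co-culture, with gain of signal fitted relative to DMSO. Parallel SRB total-protein staining flags overt toxicity.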

Read-out in test [7]: Macrophage colony-stimulating factor (MCSF), CSF1 (gene 1435)
Nature of the test: BSK_IMphg_MCSF: BioMAP Diversity Plus: IMphg Assay for Macrophage colony-stimulating factor (MCSF) Biomarker Activity (AID 2284293). The settings on record: primary human endothelial cells with macrophages. The method, boiled down: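 M-CSF was measured by ELISA in human venular endothelial cell/macrophage co-cultures dosed for 24 hours. Sulforhodamine B staining of parallel cultures assessed cytotoxicity; data fitted against DMSO baseline.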

Read-out in test [8]: Interleukin-10 (IL10), IL10 (gene 3586)
As to the kind of experiment: BSK_IMphg_IL10: BioMAP Diversity Plus: IMphg Assay for Interleukin-10 (IL10) Biomarker Activity (AID 2284294). The note with it: primary human endothelial cells with macrophages. The method, boiled down:
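IL-10 read by ELISA after 24 h chemical exposure of primary human venular endothelial cell/macrophage cocultures, with DMSO as baseline. Parallel SRB staining (560 nm) gauged overt cytotoxicity.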

The nature of test [9]: BSK_IMphg_SRB.Mphg: Macrophage Viability Assessment in the BioMAP Diversity Plus: IMphg Assay (AID 2284295). The settings on record: primary human endothelial cells with macrophages. The method, boiled down: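 Cytotoxicity read-out: parallel cultures fixed with 10% TCA, stained with 0.1% sulforhodamine B, read at 560 nm. System combines venular endothelium and macrophages; sampled 24 h post-dosing, fitted positively relative to DMSO control.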

Read-out in test [10]: Thrombomodulin, THBD (gene 7056)
As to the kind of experiment: BSK_LPS_Thrombomodulin: BioMAP Diversity Plus: LPS Assay for Thrombomodulin Biomarker Activity (AID 2284296). The settings on record: primary human HUVEC with PBMC. The method, boiled down:
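Thrombomodulin on the surface of LPS-activated endothelial/PBMC co-cultures was quantified by ELISA at 24 hours post-dosing, with DMSO as baseline. Parallel SRB total-protein staining flagged overt cytotoxicity.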

Read-out in test [11]: CD69, CD69 (gene 969)
Nature of the test: BSK_LPS_CD69: BioMAP Diversity Plus: LPS Assay for CD69 Biomarker Activity (AID 2284303). The note with it: primary human HUVEC with PBMC. The gist of the method:
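CD69 surface levels were read by ELISA after 24 h chemical treatment of an LPS-stimulated HUVEC plus PBMC co-culture; positive-direction fit against DMSO vehicle.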

Read-out in test [12]: E-selectin (Homo sapiens) (UniProt P16581)
As to the kind of experiment: BSK_IMphg_ESelectin: BioMAP Diversity Plus: IMphg Assay for Eselectin Biomarker Activity (AID 2284291). The settings on record: primary human endothelial cells with macrophages. The method, boiled down: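 Analysed against DMSO baseline in the positive fitting direction, this endpoint is an ELISA read of E-selectin. It comes from human venular endothelial cells co-cultured with macrophages, sampled 24 h post-dose.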

Test [13] in a line: BSK_IMphg_SRB: Viability Assessment in the BioMAP Diversity Plus: IMphg Assay (AID 2284292).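 Also: measured one day after compound addition.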 The note with it: primary human endothelial cells with macrophages. The gist of the method: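 SRB viability endpoint: cultures of human endothelial cells plus macrophages fixed with 10% TCA, stained with 0.1% SRB, read at 560 nm 24 h post-dosing. Only gain-of-signal fitted, relative to DMSO.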

Several values for one entry are separate records, joined by “and”; a condition that tells them apart may be missing. Identical values can stand only once. Some compounds were tested as several samples or in several runs, with calls that do not always agree. Activity calls are given as the source filed them. The calls were made as follows: active = hit-call score of the fitted dose curve at least 0.9, where 1 is the maximum; inactive = score below 0.9.

Sequence of E-selectin (Homo sapiens) (P16581 whole entry, looked up): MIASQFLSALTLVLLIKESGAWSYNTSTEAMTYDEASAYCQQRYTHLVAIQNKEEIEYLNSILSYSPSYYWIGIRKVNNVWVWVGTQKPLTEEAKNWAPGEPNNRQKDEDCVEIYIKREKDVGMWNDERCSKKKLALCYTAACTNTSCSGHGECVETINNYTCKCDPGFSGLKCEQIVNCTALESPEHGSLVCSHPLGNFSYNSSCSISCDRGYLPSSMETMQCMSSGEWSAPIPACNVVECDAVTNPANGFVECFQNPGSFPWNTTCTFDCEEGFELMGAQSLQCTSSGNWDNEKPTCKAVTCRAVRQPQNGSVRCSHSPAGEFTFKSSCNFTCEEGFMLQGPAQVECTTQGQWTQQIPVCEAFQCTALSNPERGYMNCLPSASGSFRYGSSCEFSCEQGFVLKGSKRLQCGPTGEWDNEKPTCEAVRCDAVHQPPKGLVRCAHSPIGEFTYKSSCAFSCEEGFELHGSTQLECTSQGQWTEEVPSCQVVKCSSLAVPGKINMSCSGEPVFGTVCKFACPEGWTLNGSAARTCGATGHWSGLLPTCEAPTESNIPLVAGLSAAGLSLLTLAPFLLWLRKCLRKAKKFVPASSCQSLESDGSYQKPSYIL

In the case of `O=C(O)C(F)(OC(F)(F)C(F)(OC(F)(F)C(F)(OC(F)(F)C(F)(F)C(F)(F)F)C(F)(F)F)C(F)(F)F)C(F)(F)F` (stereo not drawn), the result in test [1], in test [2], in test [3], in [4], in test [5] and in test [6] was inactive. Further, the outcome in [7], in [8], in test [9], in test [10] and in test [11] was inactive.

On to `O=S(=O)(OCCOC(F)(F)F)C(F)(F)F`, for which the result in test [1], in [2], in [3], in [4], in test [5] and in [6] was inactive. Besides, the outcome in test [12], in test [13], in [7], in test [8], in [9] and in [10] was inactive. Further, the outcome in [11] was inactive.

Turning to `C=C(C)C(=O)OCCC(F)(F)C(F)(F)C(F)(F)C(F)(F)C(F)(C(F)(F)F)C(F)(F)F`, the outcome in test [1], in [2], in test [3], in test [4], in test [5] and in [6] was inactive. Also, the result in test [7], in [8], in [9], in test [10] and in [11] was inactive.

Regarding `C=C(C)C(=O)OCC(F)(F)C(F)(F)C(F)(F)F`, the result in [1], in test [2], in [3], in [4], in test [6] and in test [12] was inactive. Besides, the result in test [13], in [7], in [8], in test [9], in [10] and in [11] was inactive.

Broadly, the AC50 is the midpoint of the concentration-response curve, whichever way the signal moves. `O=C(O)C(F)(F)C(F)(F)C(F)(F)C(F)(F)C(F)(F)C(F)(F)C(F)(F)C(F)(F)C(F)(F)C(F)F`: the AC50 in [1] was 23.4 µM (active) and 42 µM (active); in test [2] it was 52.7 µM (active); in test [3], 14.5 µM (active); in test [8], 47.3 µM (active) and 45 µM (active); in test [9], 49 µM (active) and 22.5 µM (active); in test [10] it was 55 µM (active) and 12.4 µM (active). Besides, the AC50 in test [11] was 37.8 µM (active) and 27.9 µM (active). Besides, the outcome in test [2], in test [3], in test [4], in test [5], in [6] and in [7] was inactive.

For `O=C(O)C(F)(F)C(F)(F)C(F)(F)C(F)(F)C(F)(F)C(F)(F)C(F)(F)C(F)(F)Cl`, the AC50 in test [1] is 44.4 µM (active) and 47 µM (active); in test [2], 48.5 µM (active) and 45.7 µM (active); in test [3], 14.1 µM (active) and 8.21 µM (active); in test [4], 44.5 µM (active) and 46.5 µM (active); in test [8], 45.8 µM (active) and 45.3 µM (active); in test [9], 44.4 µM (active). The AC50 in test [10] is 30 µM (active) and 27.2 µM (active); in test [11] it was 35.5 µM (active) and 40.7 µM (active). The outcome in test [6], in test [12], in test [7] and in test [9] was inactive.

For the compound `CC(C)(C)C(=O)CC(=O)C(F)(F)C(F)(F)C(F)(F)F`, the outcome in [1], in test [2], in test [3], in [4], in [5] and in test [6] was inactive. Moreover, the result in test [7], in test [8], in test [9], in test [10] and in test [11] was inactive.

On to `FC(F)(F)C(F)(F)CNCC(F)(F)C(F)(F)F`, for which the result in test [1], in test [2], in [3], in test [4], in test [5] and in test [6] was inactive. Besides, the result in [13], in test [7], in test [8], in test [9], in test [10] and in test [11] was inactive. Further, the concentration at half-maximal activity (AC50) in [10] was 227 nM (active).

With `NC(=O)C(F)(F)C(F)(F)C(F)(F)C(F)(F)F`, the result in test [1], in test [2], in test [3], in test [4], in test [5] and in [6] was inactive. Also, the outcome in test [7], in test [8], in [9], in test [10] and in [11] was inactive.

As to `O=C(O)C(F)(F)C(F)(F)C(F)(F)F`, the result in test [1], in test [2], in test [3], in test [4], in test [6] and in [12] was inactive. In addition, the outcome in [7], in [8], in test [9], in test [10] and in test [11] was inactive. Further, the AC50 in test [4] is 319 nM (active).

On to `O=C(O)C(F)(F)C(F)(F)C(F)F`, for which the result in test [1], in test [2], in [3], in [4], in test [5] and in test [6] was inactive. Moreover, the result in test [7], in test [8], in test [9], in [10] and in test [11] was inactive.

In the case of `O=C(Cl)C(F)(F)C(F)(F)C(F)(F)C(F)(F)C(F)(F)C(F)(F)C(F)(F)C(F)(F)F`, the AC50 in test [1] is 49.5 µM (active) and 46.4 µM (active); in test [2], 35.9 µM (active) and 46.8 µM (active) and 46.3 µM (active); in [3], 16.5 µM (active) and 19.9 µM (active); in [4] it was 36600 nM (active); in test [8], 51.8 µM (active) and 44.2 µM (active); in test [10] it was 40.9 µM (active) and 21.5 µM (active). Moreover, the AC50 in [11] was 18.1 µM (active) and 22.1 µM (active). Further, the outcome in test [1], in test [3], in test [4], in [6], in [7] and in test [8] was inactive. The outcome in test [9], in [10] and in test [11] was inactive.

As for `O=S(=O)(OCC(F)F)C(F)(F)F`, the outcome in test [1], in test [2], in test [3], in [4], in test [6] and in [12] was inactive. Also, the outcome in test [7], in test [8], in test [9], in test [10] and in test [11] was inactive. Moreover, the AC50 in test [9] is 0.221 µM (active).

The record behind these values is PubChem BioAssay (EPA / NIEHS).
